Our source for the inhibition values is ChEMBL document CHEMBL1961873, “Compounds: GSK PKIS; Assays: Nanosyn kinase panel” (2012).

Experiment [1] concerns Epidermal growth factor receptor (Homo sapiens), P00533 [T790M]. Particulars: at 1 µM.
In experiment [2] the test system is Epidermal growth factor receptor (Homo sapiens), P00533 [L858R,T790M]. Particulars: at 0.1 µM.
For experiment [3] the test system is unchanged. Particulars: at 1 µM.
Experiment [4] has as its target Ephrin type-A receptor 2 (Homo sapiens) (UniProt P29317). As to conditions: at 0.1 µM.
The target is the same in experiment [5]. As to conditions: at 1 µM.
The target of experiment [6] is T1, Ephrin type-A receptor 3 (Homo sapiens) (UniProt P29320).
T1 sequence (whole entry): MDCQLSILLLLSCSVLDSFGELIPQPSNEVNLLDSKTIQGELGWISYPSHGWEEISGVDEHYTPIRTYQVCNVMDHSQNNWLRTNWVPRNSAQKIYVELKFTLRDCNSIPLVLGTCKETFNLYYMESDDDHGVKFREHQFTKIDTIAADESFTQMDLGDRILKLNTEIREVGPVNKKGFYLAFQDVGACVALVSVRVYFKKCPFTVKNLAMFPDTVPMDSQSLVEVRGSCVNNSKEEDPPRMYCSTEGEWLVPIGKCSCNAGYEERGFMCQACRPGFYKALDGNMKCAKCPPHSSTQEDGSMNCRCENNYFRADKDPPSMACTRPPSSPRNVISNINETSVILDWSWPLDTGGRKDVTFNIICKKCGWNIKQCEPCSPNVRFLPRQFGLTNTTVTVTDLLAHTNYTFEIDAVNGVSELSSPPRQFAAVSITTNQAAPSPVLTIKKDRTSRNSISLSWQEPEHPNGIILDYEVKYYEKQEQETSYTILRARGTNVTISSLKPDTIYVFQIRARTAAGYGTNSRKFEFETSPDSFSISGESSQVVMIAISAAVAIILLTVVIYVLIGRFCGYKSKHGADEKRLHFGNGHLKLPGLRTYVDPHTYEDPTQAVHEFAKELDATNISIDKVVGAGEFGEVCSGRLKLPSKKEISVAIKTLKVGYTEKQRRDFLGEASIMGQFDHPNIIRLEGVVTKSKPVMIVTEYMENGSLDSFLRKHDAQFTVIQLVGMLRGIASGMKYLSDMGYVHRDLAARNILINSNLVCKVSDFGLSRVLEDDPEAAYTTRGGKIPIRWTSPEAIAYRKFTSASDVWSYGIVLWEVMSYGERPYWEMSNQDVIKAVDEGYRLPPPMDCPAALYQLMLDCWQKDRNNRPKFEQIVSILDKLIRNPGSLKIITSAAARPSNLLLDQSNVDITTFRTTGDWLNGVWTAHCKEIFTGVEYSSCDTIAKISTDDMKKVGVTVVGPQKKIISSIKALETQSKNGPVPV
As to conditions: at 0.1 µM.

Experiment [7] deals with T1, Ephrin type-A receptor 3 (Homo sapiens). As to conditions: at 1 µM.
The target in experiment [8] is Ephrin type-A receptor 4 (Homo sapiens) (UniProt P54764). As to conditions: at 0.1 µM.
The target is the same in experiment [9]. As to conditions: at 1 µM.
Experiment [10] has as its target T2, Ephrin type-B receptor 2 (Homo sapiens) (UniProt P29323).
T2 sequence (whole entry): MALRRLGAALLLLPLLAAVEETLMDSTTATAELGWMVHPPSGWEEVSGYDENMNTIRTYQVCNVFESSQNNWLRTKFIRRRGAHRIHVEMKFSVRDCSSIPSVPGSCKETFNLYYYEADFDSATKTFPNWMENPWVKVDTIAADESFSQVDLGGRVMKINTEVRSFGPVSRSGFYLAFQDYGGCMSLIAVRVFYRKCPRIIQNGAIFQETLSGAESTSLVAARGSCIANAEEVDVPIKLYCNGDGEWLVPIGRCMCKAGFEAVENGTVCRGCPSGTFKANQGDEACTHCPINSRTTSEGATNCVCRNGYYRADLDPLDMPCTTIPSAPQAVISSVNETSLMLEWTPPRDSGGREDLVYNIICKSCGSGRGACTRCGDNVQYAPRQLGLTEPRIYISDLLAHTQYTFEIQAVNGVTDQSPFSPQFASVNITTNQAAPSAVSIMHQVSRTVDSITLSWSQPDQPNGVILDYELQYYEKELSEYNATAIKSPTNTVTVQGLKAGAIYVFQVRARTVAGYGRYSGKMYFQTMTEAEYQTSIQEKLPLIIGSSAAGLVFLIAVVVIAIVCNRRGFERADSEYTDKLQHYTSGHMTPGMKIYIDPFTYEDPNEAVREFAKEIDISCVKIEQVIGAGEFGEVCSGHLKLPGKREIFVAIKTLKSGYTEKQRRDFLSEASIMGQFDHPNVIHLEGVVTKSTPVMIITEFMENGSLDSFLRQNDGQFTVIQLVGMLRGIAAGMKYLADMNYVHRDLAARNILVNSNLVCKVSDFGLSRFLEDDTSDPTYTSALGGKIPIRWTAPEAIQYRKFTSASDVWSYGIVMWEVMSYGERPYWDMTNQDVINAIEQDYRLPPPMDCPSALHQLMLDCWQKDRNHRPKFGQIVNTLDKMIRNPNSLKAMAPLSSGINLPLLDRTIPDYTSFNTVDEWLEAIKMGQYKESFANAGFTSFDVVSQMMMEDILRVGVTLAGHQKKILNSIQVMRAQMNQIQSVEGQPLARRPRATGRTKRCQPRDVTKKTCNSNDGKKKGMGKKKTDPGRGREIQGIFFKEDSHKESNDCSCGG
As to conditions: at 0.1 µM.

The target of experiment [11] is T2, Ephrin type-B receptor 2 (Homo sapiens). As to conditions: at 1 µM.
Experiment [12] addresses T3, Ephrin type-B receptor 3 (Homo sapiens) (UniProt P54753).
T3 sequence (whole entry): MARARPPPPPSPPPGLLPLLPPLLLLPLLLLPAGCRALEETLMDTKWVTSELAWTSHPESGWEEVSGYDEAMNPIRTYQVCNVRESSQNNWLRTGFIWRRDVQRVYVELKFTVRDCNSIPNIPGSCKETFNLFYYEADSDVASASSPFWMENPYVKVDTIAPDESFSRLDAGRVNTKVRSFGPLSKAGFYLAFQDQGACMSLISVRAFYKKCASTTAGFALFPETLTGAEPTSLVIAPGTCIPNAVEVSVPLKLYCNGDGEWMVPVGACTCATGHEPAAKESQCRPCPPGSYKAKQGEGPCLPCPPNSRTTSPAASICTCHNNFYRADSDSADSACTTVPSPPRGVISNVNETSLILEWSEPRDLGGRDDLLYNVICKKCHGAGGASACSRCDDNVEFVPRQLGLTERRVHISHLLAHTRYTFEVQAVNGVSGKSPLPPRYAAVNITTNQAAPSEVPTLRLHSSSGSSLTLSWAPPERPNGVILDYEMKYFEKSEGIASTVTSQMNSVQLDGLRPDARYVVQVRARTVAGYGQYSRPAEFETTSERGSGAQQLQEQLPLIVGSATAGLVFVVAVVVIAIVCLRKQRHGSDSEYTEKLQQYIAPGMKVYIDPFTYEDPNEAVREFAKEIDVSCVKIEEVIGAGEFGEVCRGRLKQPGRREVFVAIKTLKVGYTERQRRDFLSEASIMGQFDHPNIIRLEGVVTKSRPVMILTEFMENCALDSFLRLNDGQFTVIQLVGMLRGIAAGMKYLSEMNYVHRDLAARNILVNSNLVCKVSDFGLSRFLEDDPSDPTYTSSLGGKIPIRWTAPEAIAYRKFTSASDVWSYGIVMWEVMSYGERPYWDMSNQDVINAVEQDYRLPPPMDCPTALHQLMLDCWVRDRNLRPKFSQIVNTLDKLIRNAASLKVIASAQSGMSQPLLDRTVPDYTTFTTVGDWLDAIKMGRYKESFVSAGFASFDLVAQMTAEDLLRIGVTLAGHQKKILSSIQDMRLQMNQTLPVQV
Particulars: at 0.1 µM.

In experiment [13] the target is T3, Ephrin type-B receptor 3 (Homo sapiens). As to conditions: at 1 µM.
Experiment [14] has as its target T4, Ephrin type-B receptor 4 (Homo sapiens) (UniProt P54760).
T4 sequence (whole entry): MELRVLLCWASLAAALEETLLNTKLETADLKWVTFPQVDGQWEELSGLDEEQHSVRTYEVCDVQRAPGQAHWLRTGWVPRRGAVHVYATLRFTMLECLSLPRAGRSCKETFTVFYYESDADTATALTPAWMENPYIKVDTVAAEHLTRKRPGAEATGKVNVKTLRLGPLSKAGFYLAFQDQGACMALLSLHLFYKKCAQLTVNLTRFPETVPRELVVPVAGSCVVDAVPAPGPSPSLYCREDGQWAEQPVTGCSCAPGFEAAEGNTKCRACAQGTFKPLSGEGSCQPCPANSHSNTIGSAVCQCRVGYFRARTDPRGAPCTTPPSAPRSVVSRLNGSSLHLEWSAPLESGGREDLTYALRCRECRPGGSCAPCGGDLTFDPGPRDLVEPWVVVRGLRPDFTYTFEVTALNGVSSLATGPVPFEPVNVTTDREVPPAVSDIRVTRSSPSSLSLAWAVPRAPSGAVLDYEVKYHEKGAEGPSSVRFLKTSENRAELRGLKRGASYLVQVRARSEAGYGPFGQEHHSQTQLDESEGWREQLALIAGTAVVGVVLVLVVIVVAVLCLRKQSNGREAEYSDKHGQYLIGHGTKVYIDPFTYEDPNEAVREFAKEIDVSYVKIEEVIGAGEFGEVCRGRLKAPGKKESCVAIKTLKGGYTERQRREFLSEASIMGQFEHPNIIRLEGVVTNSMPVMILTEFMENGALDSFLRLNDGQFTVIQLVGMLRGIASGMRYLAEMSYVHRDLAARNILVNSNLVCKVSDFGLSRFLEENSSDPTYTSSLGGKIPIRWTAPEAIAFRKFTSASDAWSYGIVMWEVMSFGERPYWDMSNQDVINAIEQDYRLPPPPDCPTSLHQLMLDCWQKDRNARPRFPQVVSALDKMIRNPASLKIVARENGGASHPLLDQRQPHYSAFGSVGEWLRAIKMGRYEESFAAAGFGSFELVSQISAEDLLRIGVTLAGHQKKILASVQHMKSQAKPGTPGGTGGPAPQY
As to conditions: at 0.1 µM.

Experiment [15] has as its target T4, Ephrin type-B receptor 4 (Homo sapiens). As to conditions: at 1 µM.
Experiment [16] deals with Receptor tyrosine-protein kinase erbB-2 (Homo sapiens) (UniProt P04626). Particulars: at 0.1 µM.
Experiment [17] has the same target. As to conditions: at 1 µM.
In experiment [18] the target is Receptor tyrosine-protein kinase erbB-4 (Homo sapiens) (UniProt Q15303). As to conditions: at 0.1 µM.
Experiment [19] shares this target. As to conditions: at 1 µM.
For experiment [20], the target named is Tyrosine-protein kinase Fer (Homo sapiens) (UniProt P16591). As to conditions: at 0.1 µM.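 Further: reported figures are averaged percent inhibition of FER.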

Receptor tyrosine-protein kinase erbB-2 (Homo sapiens), sequence (P04626 whole entry): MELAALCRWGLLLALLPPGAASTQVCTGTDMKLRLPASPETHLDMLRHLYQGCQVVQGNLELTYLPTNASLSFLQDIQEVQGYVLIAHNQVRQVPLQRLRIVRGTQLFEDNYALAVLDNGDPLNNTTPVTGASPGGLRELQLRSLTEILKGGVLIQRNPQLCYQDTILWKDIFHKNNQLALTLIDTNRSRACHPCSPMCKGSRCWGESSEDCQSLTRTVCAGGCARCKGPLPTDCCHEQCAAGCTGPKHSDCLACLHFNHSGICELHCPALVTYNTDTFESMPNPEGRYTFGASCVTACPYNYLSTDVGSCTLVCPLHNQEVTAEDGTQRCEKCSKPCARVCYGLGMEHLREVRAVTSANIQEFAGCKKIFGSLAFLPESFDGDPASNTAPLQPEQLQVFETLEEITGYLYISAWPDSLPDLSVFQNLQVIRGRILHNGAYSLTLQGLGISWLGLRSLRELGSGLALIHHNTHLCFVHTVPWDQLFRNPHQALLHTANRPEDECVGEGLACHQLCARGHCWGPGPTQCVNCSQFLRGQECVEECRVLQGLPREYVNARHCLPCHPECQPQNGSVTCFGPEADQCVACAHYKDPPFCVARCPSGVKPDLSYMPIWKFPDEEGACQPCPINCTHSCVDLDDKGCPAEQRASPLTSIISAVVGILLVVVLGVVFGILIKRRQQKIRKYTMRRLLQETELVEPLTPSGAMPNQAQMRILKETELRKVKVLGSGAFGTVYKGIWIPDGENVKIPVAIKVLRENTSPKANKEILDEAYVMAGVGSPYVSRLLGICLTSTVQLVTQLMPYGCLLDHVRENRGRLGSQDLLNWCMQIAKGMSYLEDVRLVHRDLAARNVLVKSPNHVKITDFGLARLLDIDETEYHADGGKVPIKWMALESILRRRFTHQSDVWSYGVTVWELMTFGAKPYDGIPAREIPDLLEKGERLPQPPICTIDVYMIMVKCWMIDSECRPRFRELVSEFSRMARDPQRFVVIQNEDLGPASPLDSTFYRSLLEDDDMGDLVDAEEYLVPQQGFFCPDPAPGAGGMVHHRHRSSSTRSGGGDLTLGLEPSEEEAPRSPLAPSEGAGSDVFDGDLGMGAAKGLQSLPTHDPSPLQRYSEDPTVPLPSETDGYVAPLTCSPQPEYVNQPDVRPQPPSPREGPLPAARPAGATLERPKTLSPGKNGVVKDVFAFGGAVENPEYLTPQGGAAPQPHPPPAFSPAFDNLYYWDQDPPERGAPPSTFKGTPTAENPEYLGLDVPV
Receptor tyrosine-protein kinase erbB-4 (Homo sapiens), sequence (Q15303 whole entry): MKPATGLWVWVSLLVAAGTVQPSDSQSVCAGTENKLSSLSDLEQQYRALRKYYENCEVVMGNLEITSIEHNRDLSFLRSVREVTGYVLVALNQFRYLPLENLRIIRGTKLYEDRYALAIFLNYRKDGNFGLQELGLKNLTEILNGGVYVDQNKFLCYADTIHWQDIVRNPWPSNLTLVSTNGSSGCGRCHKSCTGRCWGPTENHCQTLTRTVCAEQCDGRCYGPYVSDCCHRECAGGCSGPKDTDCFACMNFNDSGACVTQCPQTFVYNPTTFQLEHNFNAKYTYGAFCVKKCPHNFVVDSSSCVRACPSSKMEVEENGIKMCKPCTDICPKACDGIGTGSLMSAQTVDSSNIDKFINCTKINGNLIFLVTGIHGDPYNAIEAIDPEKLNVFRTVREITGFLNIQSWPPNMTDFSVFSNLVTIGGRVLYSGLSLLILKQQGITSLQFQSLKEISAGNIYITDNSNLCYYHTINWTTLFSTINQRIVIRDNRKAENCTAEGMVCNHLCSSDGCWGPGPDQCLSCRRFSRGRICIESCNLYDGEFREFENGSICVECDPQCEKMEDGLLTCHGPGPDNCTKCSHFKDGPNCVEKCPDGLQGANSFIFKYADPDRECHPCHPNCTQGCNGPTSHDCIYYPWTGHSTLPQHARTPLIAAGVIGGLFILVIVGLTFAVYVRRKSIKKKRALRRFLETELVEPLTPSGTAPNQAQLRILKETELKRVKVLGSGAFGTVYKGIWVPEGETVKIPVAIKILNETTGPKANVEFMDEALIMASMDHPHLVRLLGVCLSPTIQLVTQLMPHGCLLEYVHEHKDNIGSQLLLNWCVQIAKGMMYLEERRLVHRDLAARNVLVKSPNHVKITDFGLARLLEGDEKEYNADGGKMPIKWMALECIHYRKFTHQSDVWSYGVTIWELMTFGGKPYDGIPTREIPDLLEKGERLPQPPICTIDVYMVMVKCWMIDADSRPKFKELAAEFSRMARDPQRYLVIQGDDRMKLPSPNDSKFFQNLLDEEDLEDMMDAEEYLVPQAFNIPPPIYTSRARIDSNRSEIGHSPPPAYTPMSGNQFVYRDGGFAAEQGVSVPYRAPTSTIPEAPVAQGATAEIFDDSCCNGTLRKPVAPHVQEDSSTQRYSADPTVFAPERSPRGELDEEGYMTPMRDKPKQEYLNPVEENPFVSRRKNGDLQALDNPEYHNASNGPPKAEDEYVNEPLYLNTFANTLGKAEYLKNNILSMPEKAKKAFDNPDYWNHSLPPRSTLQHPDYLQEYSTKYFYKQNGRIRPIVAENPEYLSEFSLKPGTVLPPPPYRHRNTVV
Epidermal growth factor receptor (Homo sapiens), P00533 [L858R,T790M], sequence (P00533 whole entry T790M/L858R, looked up): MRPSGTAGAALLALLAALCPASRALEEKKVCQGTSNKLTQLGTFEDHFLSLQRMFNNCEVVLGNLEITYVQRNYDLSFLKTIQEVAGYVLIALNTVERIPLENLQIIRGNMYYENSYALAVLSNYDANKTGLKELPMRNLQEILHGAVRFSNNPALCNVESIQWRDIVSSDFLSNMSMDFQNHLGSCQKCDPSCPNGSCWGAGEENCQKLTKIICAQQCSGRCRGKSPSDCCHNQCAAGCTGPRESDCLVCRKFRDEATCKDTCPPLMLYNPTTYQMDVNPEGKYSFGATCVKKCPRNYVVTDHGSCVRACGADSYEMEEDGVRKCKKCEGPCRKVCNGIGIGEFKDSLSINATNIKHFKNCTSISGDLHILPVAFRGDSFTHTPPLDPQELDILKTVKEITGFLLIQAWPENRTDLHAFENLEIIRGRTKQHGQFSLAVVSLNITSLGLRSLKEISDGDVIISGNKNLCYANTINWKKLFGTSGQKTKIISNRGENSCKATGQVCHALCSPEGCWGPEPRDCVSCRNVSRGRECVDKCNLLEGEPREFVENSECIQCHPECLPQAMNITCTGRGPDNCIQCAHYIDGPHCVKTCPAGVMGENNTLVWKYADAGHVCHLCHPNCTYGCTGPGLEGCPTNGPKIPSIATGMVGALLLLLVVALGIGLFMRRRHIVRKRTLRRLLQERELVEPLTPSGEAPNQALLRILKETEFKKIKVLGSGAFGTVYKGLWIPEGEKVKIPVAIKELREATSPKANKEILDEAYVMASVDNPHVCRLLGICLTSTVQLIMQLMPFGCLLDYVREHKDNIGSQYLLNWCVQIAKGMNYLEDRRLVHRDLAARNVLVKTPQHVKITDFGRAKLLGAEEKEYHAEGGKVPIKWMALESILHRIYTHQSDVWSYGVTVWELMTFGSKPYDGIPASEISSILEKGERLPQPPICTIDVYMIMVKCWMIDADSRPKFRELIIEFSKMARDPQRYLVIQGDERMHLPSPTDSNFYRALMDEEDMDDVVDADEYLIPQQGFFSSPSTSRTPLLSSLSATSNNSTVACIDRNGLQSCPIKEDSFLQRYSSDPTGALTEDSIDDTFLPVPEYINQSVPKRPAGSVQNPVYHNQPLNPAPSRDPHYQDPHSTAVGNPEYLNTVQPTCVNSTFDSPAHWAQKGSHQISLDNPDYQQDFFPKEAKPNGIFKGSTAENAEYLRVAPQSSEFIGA
Ephrin type-A receptor 2 (Homo sapiens), sequence (P29317 whole entry): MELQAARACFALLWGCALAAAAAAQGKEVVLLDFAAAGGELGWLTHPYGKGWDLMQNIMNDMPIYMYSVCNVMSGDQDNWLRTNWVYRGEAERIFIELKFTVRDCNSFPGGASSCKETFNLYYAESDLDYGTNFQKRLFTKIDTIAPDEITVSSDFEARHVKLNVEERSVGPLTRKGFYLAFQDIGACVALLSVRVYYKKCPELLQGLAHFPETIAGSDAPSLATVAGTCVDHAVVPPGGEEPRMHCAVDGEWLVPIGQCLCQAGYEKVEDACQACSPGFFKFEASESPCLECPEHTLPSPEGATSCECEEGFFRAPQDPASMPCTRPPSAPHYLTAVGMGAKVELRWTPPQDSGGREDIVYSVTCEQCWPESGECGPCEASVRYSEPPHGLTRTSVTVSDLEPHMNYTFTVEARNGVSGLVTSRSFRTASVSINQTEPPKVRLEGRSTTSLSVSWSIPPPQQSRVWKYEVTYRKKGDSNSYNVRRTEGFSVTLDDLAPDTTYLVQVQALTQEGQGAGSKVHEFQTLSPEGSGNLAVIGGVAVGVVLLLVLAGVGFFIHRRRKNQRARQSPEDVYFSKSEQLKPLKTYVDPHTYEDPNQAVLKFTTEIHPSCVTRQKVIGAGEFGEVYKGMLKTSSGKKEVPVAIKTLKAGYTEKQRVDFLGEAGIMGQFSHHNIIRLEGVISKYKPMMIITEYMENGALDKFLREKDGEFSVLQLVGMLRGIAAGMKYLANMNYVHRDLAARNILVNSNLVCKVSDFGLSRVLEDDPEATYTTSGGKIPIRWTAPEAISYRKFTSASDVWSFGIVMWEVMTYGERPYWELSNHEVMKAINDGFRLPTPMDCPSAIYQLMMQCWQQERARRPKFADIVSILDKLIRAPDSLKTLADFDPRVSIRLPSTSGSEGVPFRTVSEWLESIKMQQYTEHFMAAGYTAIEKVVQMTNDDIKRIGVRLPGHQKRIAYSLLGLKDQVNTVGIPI

As usually defined, the inhibition is the change of the read-out against control, counted positive when it falls. On to `Cc1cc(O)cc(C)c1/C=C/c1cncc(C(=O)N(C)C)c1`, for which the inhibition in experiment [1] was 0.44%; in experiment [2], -0.03%; in experiment [3] it was -0.26%; in [4], 2.13%; in experiment [5], 4.81%; in experiment [6], 6.48%. The inhibition was determined as 8.52% in [7]; 8.99% in [8]; 18.6% in experiment [9]; 9.34% in experiment [10]; 22.5% in experiment [11]; 5.26% in [12]. The inhibition was 5.69% in [13]; 3.23% in experiment [14]; 7.53% in experiment [15]; 1.35% in [16]; -0.95% in experiment [17]; 9.24% in [18]. For the same molecule, the inhibition in [19] amounted to 7.51%; in experiment [20], 3.43%.

`COC(=O)c1ccc2c(c1)C(=Cc1cc(Br)c(O)c(Br)c1)C(=O)N2`: the inhibition in [1] was 0.92%; in experiment [2], -1.65%; in experiment [3], 2.81%; in experiment [4], 1.71%; in experiment [5] it was 0.89%; in experiment [6] it was 0.28%. Also, the inhibition in [7] came to 4.62%; in experiment [8], 6.35%; in experiment [9], 12.2%; in experiment [10], 6.3%; in [11], 7.02%; in experiment [12] it was 2.1%. Also, the inhibition in [13] is 3.26%; in [14], 2.41%; in experiment [15], 3.68%; in experiment [16], -0.98%; in [17], 3.44%; in experiment [18], 3.22%. In addition, the inhibition is 14.2% in [19] and -1.52% in experiment [20].

Take `NC(=O)c1sc(-n2cnc3ccccc32)cc1OCc1ccccc1Br`: the inhibition amounted to 1.85% in experiment [1]; 2.85% in [2]; 1.45% in [3]; 0.63% in experiment [4]; 0.39% in experiment [5]; 1.18% in experiment [6]. The inhibition in experiment [7] came to 3.38%; in [8] it was 6.29%; in [9] it was 9.89%; in [10] it was 5.64%; in experiment [11] it was 10.9%; in [12] it was 4.52%. For the same molecule, the inhibition was 6.83% in [13]; 1.58% in experiment [14]; 3.37% in [15]; 0.61% in [16]; 3.64% in [17]; 3.34% in experiment [18]. Further, the inhibition is 9.23% in experiment [19] and -0.27% in experiment [20].

Regarding `O=C(Nc1ccc(Oc2ccc3[nH]c(NC(=O)c4ccco4)nc3c2)cc1)Nc1cc(C(F)(F)F)ccc1F`, the inhibition in experiment [1] is -1.32%; in experiment [2], 1.13%; in [3], 0.64%; in experiment [4] it was 18.8%; in experiment [5], 82.8%; in experiment [6], 4.15%. For the same molecule, the inhibition was 15.9% in [7]; 36.3% in experiment [8]; 86.9% in experiment [9]; 36.1% in experiment [10]; 78.3% in experiment [11]; 2.25% in [12]. Besides, the inhibition in experiment [13] was 24.2%; in [14], 8.82%; in experiment [15], 63.8%; in experiment [16], -0.1%; in experiment [17], -0.1%; in experiment [18], -1.74%. Further, the values for the inhibition in [19] and in experiment [20] were -5.16% and 3.08%, respectively.
